Out of some 6,900 compounds screened, fewer than 10 were called active. Calls come from the whole dose curve; as a rule, active = well fitted curve in the direction sought with a large enough effect; inconclusive = small, poorly fitted or top-dose-only effect, or another doubt; inactive = no such curve, though single readings can be large or run the other way. Not all results are given here.

Metallo-beta-lactamase type 2 (Klebsiella pneumoniae), sequence (C7C422 whole entry, looked up): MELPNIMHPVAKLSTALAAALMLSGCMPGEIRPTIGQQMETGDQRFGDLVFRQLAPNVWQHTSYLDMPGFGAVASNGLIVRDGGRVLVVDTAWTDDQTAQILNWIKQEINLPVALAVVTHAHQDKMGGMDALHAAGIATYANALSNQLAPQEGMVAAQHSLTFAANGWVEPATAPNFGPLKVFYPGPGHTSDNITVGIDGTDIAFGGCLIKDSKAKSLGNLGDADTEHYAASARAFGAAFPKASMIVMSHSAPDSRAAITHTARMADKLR

The target in this assay is Metallo-beta-lactamase type 2 (Klebsiella pneumoniae) (UniProt C7C422). The assay can be described thus: qHTS to identify inhibitors of the New Delhi Metallo-beta-lactamase (NDM): primary screen against the NCATS Gemini Collection. To be noted: NDM-1 enzyme, meropenem hydrolysis, absorbance 300 nm; series mostly up to 38.4 µM. The source says:
Assay Submitter (PI): James Inglese Ph.D., Patricia Dranchak Ph.D., Mahesh Aitha Ph.D. Assay Development and Screening Technology Laboratory (ADST) National Center for Advancing Translational Sciences (NCATS), Rockville, MD National Institute of Health (NIH), Bethesda, Maryland The metallo-beta-lactamases (MBL) are a main antibiotic resistance mechanism evolved by bacteria. There is an urgent clinical need for MBL inhibitors to mitigate this growing threat. To support a machine-based learning study, qHTS has been used to experimentally test inhibitors identified by prediction tools.
PROTOCOL TABLE (as described by Inglese et al., 2007) SEQUENCE No. (e.g., 1, 2, 3, etc.); […] (e.g., enzyme, Incubation, Reagent, etc.); VALUE; DESCRIPTION 1; NDM-1; 4 uL of 3 nM enzyme [2 nM final] in 50 mM HEPES (pH 7.0), 1 uM […], 0.01% Tween20; Use BioRaptr to dispense into Aurora black, clear bottom low base 1536-well plates 2; Compounds; 23 nL; Use Pin Tool (Wako) to transfer DMSO control and library compounds in DMSO 3; Incubate; >30 min 4; Reagent; 2 uL of 150 uM meropenem [50 uM final] 5; Incubate; 30 min. 6; Detector; Absorbance at 300 nm (bandwidth = 5 nm, 25 flashes/well) on Tecan Infinity NOTES (numbers refer to sequence above) 1; Column 1 of each plate received assay buffer without enzyme and columns 2-48 received enzyme for a final assay concentration of 2 nM. 2; Control plate contained DMSO in columns 1, 2, 3, and 4. 3; Compound interaction with enzyme. 4; Meropenem substrate was prepared in the same assay buffer as step 1 for a final assay concentration of 50 uM and added to all wells across the assay plates. 5; Substrate interaction with enzyme, plateau phase of kinetics. 6; Default reader settings were applied for absorbance read at 300 nm, bandwidth = 5 nm, 25 flashes/well. References: Inglese J, Shamu CE, Guy RK. 2007. Reporting data from high-throughput screening of small-molecule libraries. Nat Chem Biol. doi:10.1038/nchembio0807-438 Yasgar A, Shinn P, Jadhav A, Auld D, Michael S, Zheng W, Austin CP, Inglese J, Simeonov A. 2008. Compound Management for Quantitative High-Throughput Screening. J Lab Autom 13:79 - 89. doi:10.1016/j.jala.2007.12.004
On the technique in general: In qHTS, concentration-response curves come from the screen itself.
Turning to `CN1C(=O)[C@H]2CN(Cc3cn[nH]c3-c3cccs3)C[C@H]2C1=O`, the molecule was called inactive.
With `CCOCCn1c(=O)[nH]c2cc(C(=O)NCCn3cnnc3)ccc21` the entry was “inactive”; with `Cn1cnnc1-c1nn(C)c2c1CNCC2`, “inactive”; with `COc1ccc(-c2nc(N3CCOCC3)cc3c2CN(Cc2ccccc2)C3=O)cn1`, “inactive”.
With `O=C(c1ccc(Cl)cc1)N1CCN(Cc2ccccc2-c2cccnc2)CC1` the entry was “inactive”; with `CCOCCn1nc(C)cc1C(=O)N[C@H]1[C@H]2CCO[C@H]2[C@@H]1N(C)C`, “inactive”; with `CCn1c(CO)nnc1C1CC(NC(=O)c2[nH]c3ccc(OC)cc3c2C)C1` (configuration not stated), “inactive”.
With `O=C(NCCCc1ccccc1F)[C@@]12CNC[C@@H]1CN(Cc1ccccc1)C2` the entry was “inactive”; with `CCCNc1ccc2nncn2n1`, “inactive”; with `COc1cc(OC)cc(-c2onc(C)c2C(=O)NCc2ccccc2C)c1`, “inactive”.
Regarding `CS(=O)(=O)NC[C@H]1Cn2ccnc2CO1`, the molecule was classed as inactive.
Consider `Cc1noc(C)c1[S+](=O)([O-])N1CCc2nc(-c3ccccc3)nc(-c3ccc(Cl)cc3)c2C1`, for which the result was inactive.
With `Cc1ccc2nc(C(NC(=O)C3CCN(CC(N)=O)CC3)C(C)C)[nH]c2c1` (configuration not stated) the entry was “inactive”; with `COc1cc2c(cc1NS(C)(=O)=O)C(c1cccc3c1OCO3)CC(=O)N2` (configuration not stated), “inactive”; with `Cn1cc(-c2ccc3c(n2)CN(Cc2ccc(F)cc2)C(=O)CO3)cn1`, “inactive”.
With `Cc1nn(-c2ccccc2)c(C)c1Cc1nc(C(C)C)no1`, the call was inactive.
For the molecule `Cn1cncc1C(=O)N1CCC2(CC1)CNC(C(=O)O)C2` (configuration not stated), the outcome was inactive.
With `COc1cccc(N2CCN(C(=O)c3noc(-c4ccc(C)cc4)n3)CC2)c1` the entry was “inactive”.
With `CCc1c(C)nn(CCNC(=O)c2cc(S(N)(=O)=O)ccc2F)c1C` the entry was “inactive”.
As for `COc1cc(F)ccc1-c1nc(-c2c(C)noc2C)cc2cc(C)oc12`, the result was inactive.
With `COCCCN(CCC(=O)NCc1ccc2c(c1)OCO2)C(=O)c1cc(C)oc1C` the entry was “inactive”; with `Cc1cnc(CCNS(=O)(=O)c2cccc(F)c2)n1C(C)C`, “inactive”; with `Cc1cccnc1NCCNC(=O)c1ccc(S(N)(=O)=O)cc1`, “inactive”.
With `CCCN1CCC2(CCN([S+](=O)([O-])c3cccs3)CC2)Oc2ccccc21` the entry was “inactive”; with `Cc1ccc(C(=O)N2CCCC2C(=O)N2CCCC2c2nc3ccncc3[nH]2)cc1` (configuration not stated), “inactive”.
`O=C(c1ccoc1)N1CCN(c2cc(C3CC3)ncn2)CC(O)C1` (configuration not stated): the molecule was called inactive.
With `Cc1n[nH]c(C)c1CNC(=O)C1CCN(c2cn[nH]c(=O)c2)C1` (configuration not stated) the entry was “inactive”; with `COCCC1(NC(=O)C2CC2)CCN(C(=O)c2ccccn2)CC1`, “inactive”.
As to `O=C1CC2(CCN(C(=O)c3ccccn3)C2)Nc2ccccc2N1` (configuration not stated), the molecule was classed as inactive.
Turning to `O=C1Cc2c(-c3ccccc3OCc3ccccc3)n[nH]c2CN1Cc1ccccn1`, the outcome was inactive.
On to `CCCc1ccc2oc(C(=O)N(C)CCC3CCCCO3)c(C)c2c1` (configuration not stated), for which the result was inactive.
As for `O=C1NCCCc2[nH]c(-c3cnn(-c4ccc(F)cc4)c3)nc21`, the molecule was classed as inactive.
With `CCc1nc2c(c(-c3ccc(Cl)cc3)n1)CN(Cc1ccccn1)CC2` the entry was “inactive”; with `CCN1CCC(CC(=O)N2CCC(C3CCN(C(=O)NC)CC3)C2)CC1` (configuration not stated), “inactive”; with `CN(C)S(=O)(=O)N1CCc2nn(C)c(=O)n2CC1`, “inactive”.
With `CC(=O)c1ccc(NC(=O)N[C@H]2CCN3C(=O)[C@@H](Cc4ccccc4)NC(=O)[C@H]23)cc1` the entry was “inactive”; with `CCn1ccc(C(=O)N2CC(c3nc(CCOCC4CC4)no3)C2)n1`, “inactive”.
With `NC(=O)[C@@H](Cc1ccccc1)NC(=O)[C@@H]1C[C@@H](NS(=O)(=O)c2cccs2)CCN1C(=O)CSCC(=O)O`, the outcome was inactive.
As to `COc1cccc(CCC(=O)N2CCC(OCC3CC3)C2)c1` (configuration not stated), the outcome was inactive.
For the molecule `CN1C(=O)CC[C@]2(C(=O)NCc3ccco3)CCCC[C@@H]12`, the molecule was classed as inactive.
Take `Cc1cn2nnc(C(=O)N3CCC(C(=O)Nc4cccc(F)c4)CC3)c2c(=O)[nH]1`: the outcome was inactive.
With `COc1ccc(CN(C)C2CCCN(CCc3ccccc3)C2)c(OC)c1OC` (configuration not stated) the entry was “inactive”.
With `CC(=O)N1CCC(OCCOc2ccccc2)CC1` the entry was “inactive”; with `CCOc1c(CN(C)C(=O)Cn2cccc(OC)c2=O)cccc1OC`, “inactive”.
With `Oc1ccccc1CN1CC(CNc2cccnc2)C2(C1)CN(c1ccccc1)C2` (configuration not stated) the entry was “inactive”; with `O=C(CC1CCCC1)N1C[C@@H](CO)[C@@H]2Oc3ccc(Cl)cc3[C@@H]21`, “inactive”; with `COC1CCOC2(CCN(C(=O)Cc3ccccc3)CC2)C1` (configuration not stated), “inactive”.
On to `CCc1ccc(S(=O)(=O)N2c3ccccc3CC2c2nnc(C3CCOCC3)o2)cc1` (configuration not stated), for which the molecule was called inactive.
With `CC(C)(C)OC(=O)N1CC(NCc2cccc(F)c2F)C1` the entry was “inactive”; with `C1=C(c2nc(-c3ccncc3)cc3c2ccn3Cc2cccnc2)CCOC1`, “inactive”; with `COC(=O)N1CCCCC1C(=O)N1CCC2(CC1)c1nc[nH]c1CCN2C` (configuration not stated), “inactive”.
With `O=C(N1CCCCCC1CN1CCOCC1)C1(c2ccccc2)CC1` (configuration not stated) the entry was “inactive”.

(Values after PubChem BioAssay AID1794845 (National Center for Advancing Translational Sciences (NCATS), 2023).)
